CYP2C19 inhib = blockers of cytochrome P450 2C19 activity – biochemical, luminescence, ADME assay, primary screen. CYP2C19 Supersomes, luciferin-H EGE luminescence, 30 min. inhibition, % at 5 µM. AID 778, 2007. hit rate 21% among 96,000. P33261;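 active = CYP2C19 inhibition above a set limit at 5 µM in the primary screen, cut at about 50% in these data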;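 note: plate controls were negative control wells for no effect and 2.5 mM tranylcypromine positive control for full effect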
CYP2C19 act = human CYP2C19 activators, primary screen, biochemical, luminescence | recombinant CYP2C19, luciferin-H EGE luminescence; active compounds read high; 0 = fully inhibited enzyme, 1 = untreated enzyme | activation factor at 5 µM | 96,000 tested, under 10 active | AID 1025, 2008;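 active = activation factor of at least 2 at 5 µM in the primary screen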;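 note: 0 = wells with 2.5 mM tranylcypromine and 1 = vehicle-only wells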
CYP2C9 act = human CYP2C9 activators, primary screen, biochemical, luminescence. Cytochrome P450 2C9 (Homo sapiens), P11712. recombinant CYP2C9, luciferin-H conversion; active compounds read high; factor 1 = untreated enzyme, 0 = blocked. activation factor at 5 µM. hit rate 1.4% among 96,000;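 active = activation factor of 2 or more for CYP2C9 at a 5 µM dose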;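 note: 0 = sulfaphenazole-blocked wells and 1 = vehicle-only wells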
Target sequence (P11712 whole entry, looked up): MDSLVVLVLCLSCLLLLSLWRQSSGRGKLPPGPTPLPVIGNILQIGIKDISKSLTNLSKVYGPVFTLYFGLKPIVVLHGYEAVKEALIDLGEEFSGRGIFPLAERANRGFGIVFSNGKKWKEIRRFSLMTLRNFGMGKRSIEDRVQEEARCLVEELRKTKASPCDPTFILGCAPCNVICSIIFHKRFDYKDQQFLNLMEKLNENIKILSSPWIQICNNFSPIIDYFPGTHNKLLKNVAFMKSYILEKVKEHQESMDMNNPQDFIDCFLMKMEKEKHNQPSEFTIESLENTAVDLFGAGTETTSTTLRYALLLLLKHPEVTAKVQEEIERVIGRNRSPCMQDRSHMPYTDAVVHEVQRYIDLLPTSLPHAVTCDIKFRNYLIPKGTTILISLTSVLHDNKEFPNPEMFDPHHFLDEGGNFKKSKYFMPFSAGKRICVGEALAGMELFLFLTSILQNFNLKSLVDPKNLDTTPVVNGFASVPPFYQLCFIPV
CYP2C9 inhib = blockers of cytochrome P450 2C9 activity – biochemical, luminescence, ADME assay, primary screen | CYP2C9 Supersomes, luciferin-H conversion | inhibition, % at 5 µM | hit rate 20% among 96,000 | P11712 | AID 777, 2007;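 active = blocking of liver enzyme CYP2C9 beyond about 50% at 5 µM, limit read from the data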
Cav32 inh = Cav3.2 calcium influx blockers – cell-based, Fluo-4 calcium fluorescence, FDSS, MLSMR library, primary screen. Cav3.2-expressing cells; active compounds read low. B-score at 10 µM. hit rate 4% among 100,000. AID 449739, 2010;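 active = single-dose well whose peak fluorescence ratio is a statistical outlier from its plate by either plate-standardised score or position-corrected B-score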
* marks the source's active call; other numbers are inactive results; · = no result given. Rows were chosen to be rich in hits. Some 27% of all compounds tested hit in one or more screens of this group.

SMILES | CYP2C19 inhib | CYP2C19 act | CYP2C9 act | CYP2C9 inhib | Cav32 inh
COc1ccc(N2CCN(C(=O)CSc3nnc4n3C(C)(C)Cc3ccccc3-4)CC2)cc1 | 58* | 0.4 | 1 | 5 | ·
COc1ccc(N2CC(C(=O)Nc3ccccc3C(=O)NCc3ccco3)CC2=O)cc1 (stereo unspecified) | 66* | 0.3 | 0.2 | 84* | -0.3
Cc1nc2ccccn2c1-c1csc(NCc2ccco2)n1 | 72* | 0.3 | 0.4 | 59* | -0.39
Cc1ccc(SCCNC(=O)CN2C(=O)c3ccccc3S2(=O)=O)cc1 | 61* | 0.4 | 0.2 | 79* | -0.12
Cc1nn(-c2ccccc2)c(C)c1/C=N/NC(=O)c1cc(C(C)(C)C)[nH]n1 | 27 | 0.7 | 0.4 | 58* | -0.22
CCOC(=O)CSc1nnc(CSc2nc3sc4c(c3c(=O)[nH]2)CCCC4)n1-c1ccccc1 | 74* | 0.3 | 0.3 | 70* | -6*
CN1c2ccccc2C(C)(C)C12C=Nc1c(cc(N3CCOCC3)c3ccccc13)O2 (stereo unspecified) | 30 | 0.7 | 0.3 | 70* | -2.3
COc1ccc(Nc2nc3c(c(=O)n(C)c(=O)n3C)n2CCO)cc1 | 3 | 1 | 0.4 | 59* | -0.15
NC(=O)NC(=O)CSc1nnc(-c2ccco2)n1Cc1ccccc1 | 0 | 1 | 0.9 | 6 | -0.029
COc1ccc(-c2cccc(C3CC=CC4C3C(=O)N(Cc3ccccc3)C4c3ccc(OC)c(Cl)c3)c2)cc1 (stereo unspecified) | · | · | · | · | 0.87
COc1ccc(NC2c3ccccc3C(=O)N2Cc2ccco2)cc1OC (stereo unspecified) | 64* | 0.4 | 0.7 | 33 | 0.34
c1ccc(Cc2nnc3sc(-c4ccccn4)nn23)cc1 | 92* | 0.1 | 0.4 | 63* | -0.092
COC(=O)CN1C(=O)C(O)(CC(=O)c2ccc(C)cc2)c2cc(Br)ccc21 (stereo unspecified) | 35 | 0.7 | 0.8 | 17 | -2.8
CN(C)/C=N/c1nc2ccc3c(c2s1)CCCC3 | 81* | 0.2 | 0.9 | 8 | -0.27
C=CCNC(=O)c1c2c(nc3ccccc13)-c1ccccc1CC2 | 23 | 0.8 | 0.4 | 62* | -1.3
O=C(CC(c1ccccc1)c1ccccc1)NCCO | 19 | 0.8 | 0.8 | 17 | 0.23
COc1ccc(C2NC(c3ccc(OC)c(OC)c3OC)C(C)C(=O)C2C)c(OC)c1OC (stereo unspecified) | · | · | · | · | -1.3
COc1cc(C(=O)Nc2nnc(-c3sccc3C)s2)cc(OC)c1OC | -12 | 1.1 | 1.2 | -19 | -1.5
Cc1nnc(NC(=O)CSc2nc(C(C)C)nc3sc(C)c(C)c23)s1 | 22 | 0.8 | 0.7 | 31 | 0.62
O=C(Nc1cccc(S(=O)(=O)N2CCOCC2)c1)c1cc2c(s1)CCC2 | 52* | 0.5 | 0 | 97* | -1.1
Cc1cccc(NC(=O)CSc2nnc(C)n2Cc2ccccc2)c1 | 59* | 0.4 | 1 | -5 | -0.49
COc1ccc(CCNC(=O)CCSc2nc(-c3ccco3)cc(C(F)(F)F)n2)cc1 | 1 | 1 | 0.9 | 5 | -1.1
N#C/C(C(=O)c1ccccc1)=C1/SC=C(N)N1c1ccccc1 | 81* | 0.2 | 0.1 | 92* | -1.5
O=Nc1c(O)n(Cc2ccc(Cl)cc2Cl)c2ccccc12 | 33 | 0.7 | 0.4 | 60* | 0.13
COc1ccc2nc(Nc3nc(C)c(CCC(C)C)c(=O)[nH]3)nc(C)c2c1 | 60* | 0.4 | 0.4 | 58* | -5.4*
SMILES | CYP2C19 inhib | CYP2C19 act | CYP2C9 act | CYP2C9 inhib | Cav32 inh
Cc1ccc(-c2cc3nn(-c4ccccc4)c(N)c3c(=O)o2)cc1 | 12 | 0.9 | 0.8 | 16 | 0.88
CC(C)(C)OC(=O)N1CCC2(CC1)Oc1ccc(Cl)cc1C(=O)C21CC(c2ccc(Cl)cc2)=NO1 (stereo unspecified) | · | · | · | · | -0.48
COC(=O)COc1ccc(S(=O)(=O)NCc2ccco2)cc1 | 60* | 0.4 | 1 | 4 | -0.11
N#Cc1ccc(CSc2nnc(-c3cccc(S(=O)(=O)N4CCCCC4)c3)o2)cc1 | 20 | 0.8 | 0.8 | 19 | -7.5*
CCS(=O)(=O)N1CCC(C(=O)NCCCN2CCN(c3ccccc3F)CC2)CC1 | -4 | 1 | 0.9 | 7 | ·
Cc1cc(=O)[nH]c(SCC(=O)c2c(N)n(C)c(=O)n(C)c2=O)n1 | -19 | 1.2 | 1.1 | -7 | 0.32
Cc1[nH]n2c(=O)cc(Cc3ccccc3)nc2c1C#N | -6 | 1.1 | 0.2 | 77* | -0.25
O=C(Cc1ccc(Cl)cc1)NCCCn1ccnc1 | 98* | 0 | 0.1 | 88* | 0.42
Cc1cccc(N2CCN(C(=O)Cn3cccc3C(=O)c3ccccc3)CC2)c1C | 42 | 0.6 | 1.2 | -20 | -3
COc1ccc(C(=O)c2ccc(N3CCN(C4CC(=O)NC4=O)CC3)cc2)cc1F (stereo unspecified) | -1 | 1 | 1 | -4 | 0.087
Cc1cc(=O)oc2ccc(OCC(=O)N3CCc4ccccc43)cc12 | 15 | 0.8 | 0.3 | 72* | 1.5
O=C(Nc1ccccc1C(F)(F)F)c1cccnc1 | 2 | 1 | 1.1 | -10 | 1
COc1ccc(C2/C(=C(\O)c3cccc(OC)c3)C(=O)C(=O)N2c2ccccn2)cc1 (stereo unspecified) | 29 | 0.7 | 0.3 | 69* | 0.92
CCN1C(=O)NC(c2cc(Br)ccc2OC)C(C(=O)OC)=C1C (stereo unspecified) | · | · | · | · | -0.076
COc1c(N2CCNC(C)C2)c(F)cc2c(=O)c(C(=O)O)cn(C3CC3)c12 (stereo unspecified) | · | · | · | · | 0.32
Cc1ccc(C(=O)N/C(=C\c2cn(-c3ccccc3)nc2-c2ccccc2)C(=O)N2CCOCC2)cc1 | 15 | 0.8 | 0.9 | 11 | -0.19
COc1ccc(C#Cc2c(-c3ccsc3)oc3ccc(-c4cc(OC)c(OC)c(OC)c4)cc23)cc1 | · | · | · | · | -0.31
Cc1ccc2c(=O)c(C(=O)NCc3cccs3)c[nH]c2c1 | · | · | · | · | -0.68
CCc1cccc2c(=O)c(C(=O)NCCN3CCOCC3)c[nH]c12 | -14 | 1.1 | 1.2 | -17 | 0.17
O=C(Nc1nc2ccccc2[nH]1)C1CCN(S(=O)(=O)c2cccs2)CC1 | -2 | 1 | 1 | 1 | -2.2
N=c1n(CCO)c2ccccc2n1Cc1ccc(Cl)cc1 | 24 | 0.8 | 0.8 | 18 | -1.2
Nn1c(SCc2nc3ccccc3[nH]2)nnc1-c1cccnc1 | 30 | 0.7 | 0.9 | 13 | -1.2
CCC(=O)Nc1cc(C)c(NC(=O)c2ccco2)cn1 | 5 | 1 | 1.1 | -8 | -0.4

Assay outcomes (PubChem)
